High-throughput results as filed in PubChem.
NadD block – inhibitors of S. aureus NadD, primary screen, biochemical, colorimetric, uHTS | Nicotinate-nucleotide adenylyltransferase NadD (Staphylococcus aureus N315) | purified NadD enzyme, colorimetric absorbance read-out | inhibition, % at 20 µM | 360,000 tested, 0.78% active; in the data active = inhibition above about 26%
MPTP block – mitochondrial permeability transition pore inhibitors, primary screen, biochemical, isolated mouse mitochondria, absorbance. 360,000 tested, 1.4% active. Ca2+ swelling absorbance, 30 min. AID 602449, 2012. inhibition, % at 10 µM;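 active = inhibition of 50% or more, scaled per plate between neutral and stimulator controls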;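 note: 0% = DMSO wells given calcium and 100% = 1 mM EGTA wells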
aDG glyco up – activators of alpha-DG glycosylation, primary screen, uHTS, Pro5-aDG cells, AlphaScreen; activation, % at 10 µM; AID 624168, 2012; 360,000 tested, 0.22% active; alpha-DG glycosylation AlphaScreen (IIH6); 0% Pro5, 100% B10-LARGE cell signal;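 active = activation of at least 8% versus controls, or a plate z-score of at least 8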;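 note: Pro5 are CHO cells carrying HIG-tagged alpha-DG that lacks glycosylation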
H9c2 TAG inh – inhibitors of triacylglycerol accumulation, primary screen, cell-based, uHTS, fluorescence, H9c2; H9c2 cells, Nile Red lipid (TAG) fluorescence; cells loaded with 200 µM oleic acid; inhibition, % at 12.5 µM; 230,000 tested, 0.66% active; AID 651582, 2012;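 active = pattern-corrected inhibition of lipid staining of at least 50% with the nuclear-stain viability signal not falling by more than 50%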;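 note: 0% = DMSO wells and 100% = triacsin C control wells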
MPTP counter – fluorescence retest of MPTP screen hits in isolated mitochondria, single concentration; inhibition, % at 10 µM; 5,000 tested, 78% active; membrane potential, Rhodamine 123 fluorescence; shares compounds with MPTP block; AID 624504, 2012; in the data active = inhibition above about 22%;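 note: 0% = DMSO vehicle and 100% = positive control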
MPTP swell DR – mitochondrial permeability transition pore inhibitors, dose response, biochemical, absorbance, uHTS hits. shares compounds with MPTP block. isolated mitochondria swelling. IC50, µM. 780 tested, 58% active. AID 651561, 2012; in the data active = IC50 below about 20 µM
MPTP cs DR – fluorescent counter-screen in isolated mitochondria, dose response, counter-screen for MPTP inhibitor project, biochemical, fluorescence, uHTS hits | shares compounds with MPTP block | 780 tested, 49% active | isolated mitochondria counterscreen, fluorescence read-out | IC50, µM; in the data active = IC50 below about 80 µM
Numbers without * were called inactive; i = inactive; nt = not tested or not shown; ! = not active in a repeat. Shown are actives, neighbours in structure and some others; about 2.7% of the full set was active somewhere.

SMILES | NadD block | MPTP block | aDG glyco up | H9c2 TAG inh | MPTP counter | others
O=C(c1cc(COc2cccc3cnccc23)on1)N1CCCC(CCCO)C1 (configuration not stated) | 0.2 | 91.3* | 1.5 | -9.9 | 83.1*
Cc1nc(SCC(=O)NCc2ccc3c(c2)OCO3)nc(C)c1C | -7.7 | -0.6 | 0.0 | 18.0 | nt
C=CCNC(=S)NNc1nc2c(c(=O)[nH]1)C1(CCCC1)Cc1ccccc1-2 | 10.5 | 11.1 | 0.0 | nt | nt
COc1ccc(CCN(C)c2ccc(S(=O)(=O)N3CCCC3)cc2[N+](=O)[O-])cc1OC | -6.3 | 8.6 | 0.0 | nt | nt
CC1Cc2cc(S(=O)(=O)NCc3ccccc3)ccc2N1C(=O)C1CCC1 (configuration not stated) | -1.6 | 72.2* | 0.4 | nt | 53.2*
CCCc1ccc(S(=O)(=O)NCCc2ccncc2)cc1 | -7.2 | 8.3 | 2.8 | -14.6 | nt
COC(=O)COc1ccc(S(=O)(=O)NCc2ccncc2)cc1 | 2.2 | 85.1* | 0.7 | nt | 86.7*
CCC(C)(C)C1CCC2(CC1)NC(=O)N(CC(=O)NCCCc1ccccc1)C2=O (configuration not stated) | -2.4 | -2.0 | 0.5 | 9.5 | nt
O=C(COC(=O)Cc1cccc(C(F)(F)F)c1)NC(=O)NC1CCCC1 | -7.8 | -0.6 | -0.2 | -20.5 | nt
O=C(Nc1ccc(Cl)cc1)C1=Cc2ccccc2OC1 | -3.4 | 88.9* | 0.1 | -4.2 | 107.9*
[O-][n+]1c2c(c3c4non(O)c4ccc31)CCCC2 | -2.0 | 95.7* | -0.1 | nt | 83.3*
O=C(N/N=C/c1cn(-c2ccccc2)nc1-c1cccs1)c1ccc(Cl)cc1 | 9.8 | 69.7* | 0.5 | nt | 65.0*
O=C(Cc1c(F)c(F)c(F)c(F)c1F)Nc1nc(-c2ccccc2)cs1 | -5.9 | 54.1* | 0.3 | nt | 92.5*
FC(F)(F)c1ccccc1Cc1c(-c2cccc(Br)c2)nc2ccc(Br)cn12 | 10.9 | 3.3 | 0.0 | nt | nt
Brc1ccc2[nH]c3c(NCc4ccccn4)ncnc3c2c1 | 3.9 | 57.4* | 0.1 | -5.2 | 71.6*
CC(=O)N[C@@H](Cc1c[nH]c2ccccc12)C(=O)OCC(=O)Nc1cc(C)on1 | -2.3 | -2.1 | 0.0 | 0.6 | nt
O=C(CONS(=O)(=O)c1ccc(Cl)cc1)NCCNc1ncc(C(F)(F)F)cc1Cl | -8.5 | 70.2* | -0.2 | -8.4 | 77.0*
O=C(O)c1ccccc1NS(=O)(=O)c1ccc(N/N=C/c2ccc(O)c(O)c2)c([N+](=O)[O-])c1 | 18.9 | 6.5 | -0.4 | 17.0 | nt
Cc1ccccc1C(=O)NCCCCc1ccccc1 | -4.8 | 1.4 | 0.0 | nt | nt
O=C(NC1CCCC1)c1sc(=S)n2c1[nH]c(=O)c1ccccc12 | 8.2 | 87.4* | -0.1 | 17.8 | 97.4*
COc1cccc(C(=O)OCC(=O)Nc2sc3c(c2C(N)=O)CCC3)c1O | 1.3 | -2.4 | 0.2 | -9.0 | nt
CN(C)CC/C=C1\c2ccccc2COc2ccccc21 | 5.9 | 1.2 | -0.2 | 3.1 | nt
CC(C)CNC(=S)Nc1ccc(Oc2ccccc2)cc1 | 1.1 | 91.9* | 0.7 | -16.6 | 98.1*
Cc1ccsc1CN(C)CC(=O)NCC(=O)Nc1ccc(F)c(F)c1F | 2.2 | -2.8 | 0.0 | 1.9 | nt
Cc1cnc(-c2nc3ccccc3n2C(C)C(=O)Nc2c(C)cccc2C)cn1 (configuration not stated) | nt | 2.1 | 0.2 | nt | nt
SMILES | NadD block | MPTP block | aDG glyco up | H9c2 TAG inh | MPTP counter | others
COc1ccc(NC(=O)Cn2nnc(-c3ccccc3NS(=O)(=O)c3ccccc3)n2)cc1 | -9.3 | 77.2* | 2.3 | nt | 75.0*
CC(C)COC(=O)N(C)C[C@H]1OCc2cnnn2CCCC(=O)N([C@H](C)CO)C[C@@H]1C | 3.2 | 1.1 | -0.1 | 6.6 | nt
Cc1cc(NCC(=O)Nc2ccc(C)c(S(=O)(=O)N3CCOCC3)c2)ccc1Br | -2.5 | 3.5 | 0.2 | -0.6 | nt
CC(C)S(=O)(=O)C1=NSC2=NC(=O)/C(=C\c3ccc(-c4cccc(C(=O)O)c4)o3)C(=N)N21 | 2.3 | -3.1 | 0.8 | 3.7 | nt
COc1ccc(CNc2ncnc3c2[nH]c2ccccc23)cc1 | 5.4 | 90.8* | 1.8 | -21.6 | 90.9*
CC(C)(C)CC(C)(C)SSc1n[nH]c(=S)s1 | 11.6 | 51.0* | 0.3 | 28.4 | 36.7*
S=C(NCc1ccc(Cl)cc1)NC1CCN(Cc2ccccc2)CC1 | 0.0 | 71.0* | 4.0 | -18.3 | 24.4*
O=C(Nc1ccc(OC(F)(F)F)cc1)Oc1ccccc1N1CCOCC1 | -2.8 | 88.3* | -0.1 | 0.4 | 81.6*
CCN(C1CCCCC1)S(=O)(=O)c1ccc(S(=O)(=O)NCc2ccncc2)cc1 | -0.7 | 98.2* | 2.2 | nt | 92.5*
O=C(Nc1nc(-c2ccccc2)cs1)c1ccc(Br)o1 | 4.5 | 81.5* | -0.1 | nt | 20.6*
Cc1csc2ncnc(NNC(=O)c3ccc(Cl)cc3)c12 | -2.2 | 55.2* | 1.1 | -1.1 | 38.9*
COc1cccc(CNCCc2c[nH]c3ccccc23)c1OCc1ccccc1 | -3.3 | 85.2* | 1.7 | nt | 59.8*
COc1ccc(OC)c(NC(=O)C2CC(/C=C/c3ccccc3)=NO2)c1 (configuration not stated) | -6.6 | -0.5 | -0.1 | nt | nt
O=C(COC(=O)CCNS(=O)(=O)c1cccc(C(F)(F)F)c1)NC(=O)NC1CCCCC1 | -8.3 | 61.0* | -0.1 | -0.2 | -10.6 | MPTP swell DR=18*;MPTP cs DR=23.4*
CC(C)(C)c1ccc(S(=O)(=O)N2CCC(c3nc4ccc(Cl)cc4[nH]3)CC2)cc1 | 16.7 | 93.8* | 1.1 | nt | 89.5*
CCOC(=O)c1sc2ncnc(N3CCN(C)CC3)c2c1C | -5.1 | -3.7 | 1.6 | 3.2 | nt
O=C(Nc1ccc(Cl)c(C(F)(F)F)c1)c1ccncc1 | 0.3 | -0.7 | -0.1 | 17.2 | nt
S=C(NCc1ccncc1)Nc1ccc(Cl)cc1Cl | -6.7 | 11.6 | 0.3 | -12.9 | nt
N#Cc1c(NC(=O)CCN2C(=O)c3ccccc3C2=O)oc(-c2ccccc2)c1-c1ccccc1 | 0.8 | 0.4 | -0.1 | nt | nt
